# Experimental data reported in the OligoGym collection.
# Target: CMYA5
# Experiment: pooled miR-30 sensor sort-seq; sequence = guide strand
# Settings: shRNA
# Also: reference of the scale not given here.
row,Sequence,sensor-assay potency score (higher = more potent)
1,TAACACTAGATTTCCTTCCTGA,0.81
2,TAATACTAGATTTCCTTCCTGA,0.791
3,TTTTTCTTCACTGTGATCTGGC,0.846

# Target: CNGA4
# Experiment: as above
# Settings: shRNA
row,Sequence,sensor-assay potency score (higher = more potent)
1,TTCATGTTGTAGATGACAGAGC,-0.761
2,TTCTGAAAGATCTGCACCCGGC,-0.677
3,TATAGCAGGTCACTCGTGTAGT,-0.135
4,TAGGTCTGAATAACCTAGGCTC,-0.534
5,TACCAGTCAATAACTCGCCGCT,0.117
6,TGCTTGTGGATACTCGCTCAGC,-1.17
7,ATAACCGTGCTGCAAGTCGGGG,-1.46
8,TTGTAGATGACAGAGCTCATGC,-0.748
9,TCTCGGATGATGTACATCTCTT,-0.967
10,ATACCAGTCAATAACTCGCCGC,-0.942
11,ACTGTAGTCAGTATCAGCGTGG,-0.617
12,TCGTTGGTCATCTTCTTGTTGA,-0.985
13,TTCAGCAGGATCTCACGTCCTT,0.0798
14,TTCACCTGGTGAGTAGGTCTGG,-0.244
15,TACCTCGTTGGTCATCTTCTTG,-0.968
16,TTGATGTTGGCTGTGCGGCGGT,-0.481
17,TAAGCTGTGCGGGTCTCTGTGC,-0.546
18,TAACCGTGCTGCAAGTCGGGGA,-0.253
19,TAGATGACAGAGCTCATGCTAC,-0.751
20,TCGGATGATGTACATCTCTTGG,-1.02
21,TAAGCAATCTTAAGTGCGCTGG,0.0217
22,TTCAATGCGGTAAGCAATCTTA,-0.691
23,ATGATGTACATCTCTTGGCCAA,-1.02
